Results as given in PubChem BioAssay (NCI).
Where “and” joins values, the source holds several entries; their conditions need not be identical. Equal values may be shown once. Compounds without any hit were thinned out: in the full panel of roughly 83,000, 20% have a hit.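 Percent growth is the endpoint: 0 to 100 indicates growth inhibition (40 means 60% inhibition), 0 means no net growth, and negative values indicate cell death.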 Calls of active or inactive are those of the source. The calls were made as follows: active = growth percent below 10; inactive = the rest.

Columns and labels:
Assay in all cases: NCI-60 one-dose screen, 48 h (100 = growth as untreated, 0 = no growth, -100 = all killed)
Conditions in all cases: 10 µM unless noted
SK-MEL-2 melanoma = system: SK-MEL-2 melanoma
EKVX NSCLC = system: EKVX NSCLC
SN12C renal = system: SN12C renal
UO-31 renal = system: UO-31 renal
TK-10 renal = system: TK-10 renal
ACHN renal = system: ACHN renal
CAKI-1 renal = system: CAKI-1 renal
A498 renal = system: A498 renal
CCRF-CEM leukemia = system: CCRF-CEM leukemia
MOLT-4 leukemia = system: MOLT-4 leukemia
SR leukemia = system: SR leukemia
OVCAR-8 ovarian = system: OVCAR-8 ovarian
OVCAR-5 ovarian = system: OVCAR-5 ovarian
OVCAR-4 ovarian = system: OVCAR-4 ovarian
SK-OV-3 ovarian = system: SK-OV-3 ovarian
IGROV1 ovarian = system: IGROV1 ovarian
OVCAR-3 ovarian = system: OVCAR-3 ovarian
HS 578T breast = system: HS 578T breast
NCI/ADR-RES ovarian = system: NCI/ADR-RES ovarian
RPMI-8226 leukemia = system: RPMI-8226 leukemia

SMILES	growth (SK-MEL-2 melanoma)	growth (EKVX NSCLC)	growth (SN12C renal)	growth (UO-31 renal)	growth (TK-10 renal)	growth (ACHN renal)	growth (CAKI-1 renal)	growth (A498 renal)	growth (CCRF-CEM leukemia)	growth (MOLT-4 leukemia)	growth (SR leukemia)	growth (OVCAR-8 ovarian)	growth (OVCAR-5 ovarian)	growth (OVCAR-4 ovarian)	growth (SK-OV-3 ovarian)	growth (IGROV1 ovarian)	growth (OVCAR-3 ovarian)	growth (HS 578T breast)	growth (NCI/ADR-RES ovarian)	growth (RPMI-8226 leukemia)
COc1cc(C=O)ccc1Oc1ccc([N+](=O)[O-])cc1[N+](=O)[O-]	96.9% (inactive)	105% (inactive)	99.8% (inactive)	83.3% (inactive)	106% (inactive)	106% (inactive)	107% (inactive)	95.2% (inactive)	82.9% (inactive)	100% (inactive)	80.7% (inactive)	93.7% (inactive)	109% (inactive)	97% (inactive)	96.4% (inactive)	105% (inactive)	107% (inactive)	93.1% (inactive)	99.6% (inactive)	–
CCN(CC)CCOc1ccccc1C	101% (inactive)	112% (inactive)	98.7% (inactive)	95% (inactive)	107% (inactive)	101% (inactive)	102% (inactive)	106% (inactive)	102% (inactive)	103% (inactive)	111% (inactive)	102% (inactive)	97.2% (inactive)	111% (inactive)	103% (inactive)	109% (inactive)	117% (inactive)	119% (inactive)	124% (inactive)	–
O=C(NCCCN1CCCCC1)c1ccc(-c2nc3ccc4[nH]ncc4c3c3c2CCCC3)cc1	81.4% (inactive)	67.4% (inactive)	50.4% (inactive)	54.4% (inactive)	43.7% (inactive)	27.4% (inactive)	10.9% (inactive)	-10% (active)	21.6% (inactive)	18.4% (inactive)	-18.3% (active)	62% (inactive)	94.6% (inactive)	54.3% (inactive)	24.9% (inactive)	29.2% (inactive)	67.5% (inactive)	14.4% (inactive)	85.2% (inactive)	–
CS(=O)(=O)Nc1cc(-c2ccc3ncnc(Nc4ccc(F)c(Cl)c4)c3c2)cnc1Cl	-7.25% (active)	-3.92% (active)	10.2% (inactive)	-3.81% (active)	-14.5% (active)	14.6% (inactive)	3.33% (active)	-59.3% (active)	9.76% (active)	-19.9% (active)	0.546% (active)	15.8% (inactive)	15.3% (inactive)	17.6% (inactive)	-19.6% (active)	-14.1% (active)	-22.6% (active)	-11.5% (active)	34.2% (inactive)	–
CCOC(=O)c1c(-c2ccc(OC)cc2)c(C#N)c2c(C#N)c(N)nn2c1N	3.6% (active)	41.1% (inactive)	40.8% (inactive)	47.6% (inactive)	57.7% (inactive)	53.3% (inactive)	39.8% (inactive)	-7.96% (active)	5.96% (active)	10% (inactive)	0.886% (active)	43.9% (inactive)	70.1% (inactive)	68.1% (inactive)	45.8% (inactive)	24.6% (inactive)	5.29% (active)	27.7% (inactive)	17.8% (inactive)	–
Nc1ccc(S(=O)(=O)c2ccc(N)cc2)cc1	122% (inactive) and 113% (inactive)	94.7% (inactive)	101% (inactive)	89.8% (inactive) and 75.5% (inactive)	100% (inactive)	96.9% (inactive) and 110% (inactive)	86.6% (inactive)	103% (inactive) and 106% (inactive)	94.8% (inactive) and -23.9% (active)	109% (inactive) and 108% (inactive)	99.7% (inactive) and 121% (inactive)	97.2% (inactive) and 93.1% (inactive)	104% (inactive) and 96.4% (inactive)	111% (inactive) and 117% (inactive)	118% (inactive) and 102% (inactive)	108% (inactive) and 61% (inactive)	121% (inactive) and 112% (inactive)	106% (inactive) and 96.8% (inactive)	101% (inactive) and 97.2% (inactive)	–
COc1ccc(Nc2nn3c(SCC(=O)c4ccc(C)cc4)nnc3s2)cc1	98.2% (inactive)	99.9% (inactive)	101% (inactive)	58.7% (inactive)	107% (inactive)	86.5% (inactive)	75.2% (inactive)	93.7% (inactive)	98.1% (inactive)	85.4% (inactive)	68.9% (inactive)	94.8% (inactive)	99.3% (inactive)	108% (inactive)	79.2% (inactive)	91.4% (inactive)	110% (inactive)	92.2% (inactive)	104% (inactive)	–
CCN(C(=O)N1CCN(c2cc3c(cc2F)c(=O)c(C(=O)O)cn3C2CC2)CC1)c1nc(-c2ccccc2)cs1	45.9% (inactive)	31% (inactive)	5.8% (active)	1.81% (active)	40.9% (inactive)	8.64% (active)	29.4% (inactive)	5.67% (active)	18.1% (inactive)	14.7% (inactive)	10% (inactive)	30.2% (inactive)	35.7% (inactive)	55.5% (inactive)	63.8% (inactive)	12.5% (inactive)	15.9% (inactive)	18.2% (inactive)	22.4% (inactive)	–
O=C1/C(=C/c2ccccc2[N+](=O)[O-])Cc2ccccc21	68.4% (inactive) and 80.5% (inactive)	–	20.3% (inactive) and 48.5% (inactive)	-66.2% (active) and 25.9% (inactive)	-15.6% (active) and 21.2% (inactive)	-23.9% (active) and -43.3% (active)	-10.6% (active) and -9.61% (active)	-18.3% (active) and 14.1% (inactive)	-0.132% (active) and 4.53% (active)	-1.54% (active) and 13.5% (inactive)	3.7% (active) and 11.5% (inactive)	0.344% (active) and 59.9% (inactive)	-1.63% (active) and 12.7% (inactive)	-36.5% (active) and -39.5% (active)	70.4% (inactive) and 95.2% (inactive)	-10.6% (active) and 17.3% (inactive)	-23.8% (active) and -50.2% (active)	32.3% (inactive) and 71.2% (inactive)	-47.5% (active)	–
O=C(NNc1ccccc1)c1ccccc1	81.5% (inactive) and 49.8% (inactive)	–	84.5% (inactive) and 80% (inactive)	51.1% (inactive)	65.3% (inactive)	57% (inactive) and 38.5% (inactive)	22.7% (inactive)	118% (inactive) and 103% (inactive)	56.8% (inactive) and 49.8% (inactive)	54.4% (inactive) and 41.3% (inactive)	104% (inactive)	106% (inactive) and 73.5% (inactive)	77.2% (inactive) and 68.7% (inactive)	94.5% (inactive) and 64.6% (inactive)	95.5% (inactive) and 103% (inactive)	–	81.4% (inactive) and 101% (inactive)	90.8% (inactive) and 99.1% (inactive)	64.3% (inactive) and 57.6% (inactive)	82.2% (inactive) and 76.6% (inactive)
O=c1oc2c(Br)cc(Br)cc2cc1-c1cc(-c2ccc(-c3cc(-c4cc5cc(Br)cc(Br)c5oc4=O)nc(-c4cc5cc(Br)cc(Br)c5oc4=O)c3)cc2)cc(-c2cc3cc(Br)cc(Br)c3oc2=O)n1	101% (inactive)	105% (inactive)	107% (inactive)	80.6% (inactive)	107% (inactive)	103% (inactive)	110% (inactive)	95.9% (inactive)	101% (inactive)	102% (inactive)	92.5% (inactive)	–	109% (inactive)	113% (inactive)	101% (inactive)	106% (inactive)	104% (inactive)	90.7% (inactive)	98.1% (inactive)	–
Cc1ccc(C(=O)N(CCCN)[C@@H](c2nc3cc(Cl)ccc3c(=O)n2Cc2ccccc2)C(C)C)cc1	-43% (active)	-7.16% (active)	-15.6% (active)	5.01% (active)	-33.5% (active)	-28.3% (active)	4.04% (active)	-4.18% (active)	1.72% (active)	-29.3% (active)	-32% (active)	-11.7% (active)	-17.5% (active)	33.3% (inactive)	38.6% (inactive)	8.41% (active)	-13.7% (active)	-12.8% (active)	-30.1% (active)	–
N#Cc1c(N)nnn1Cc1cc(=O)oc2ccc(O)cc12	117% (inactive)	117% (inactive)	106% (inactive)	90.5% (inactive)	104% (inactive)	106% (inactive)	107% (inactive)	102% (inactive)	93.8% (inactive)	109% (inactive)	95.3% (inactive)	–	106% (inactive)	110% (inactive)	112% (inactive)	112% (inactive)	113% (inactive)	99% (inactive)	111% (inactive)	–
O=C(Nc1ccccc1C(=O)N/N=C(\c1ccccc1)c1ccccn1)c1ccccc1	30.2% (inactive)	10.1% (inactive)	25.4% (inactive)	8.85% (active)	47.4% (inactive)	13.6% (inactive)	16.9% (inactive)	16.5% (inactive)	-2.61% (active)	2.47% (active)	4.3% (active)	13.2% (inactive)	31.9% (inactive)	12.7% (inactive)	10.7% (inactive)	20.9% (inactive)	28% (inactive)	65.2% (inactive)	9.54% (active)	–
